# Data from ChEMBL document CHEMBL1157539, “Thousands of chemical starting points for antimalarial lead identification” (Nature, 2010).
# Legend:
# Assay type in all cases: functional
# [1] = system: Plasmodium falciparum; test: GSK_TCMDC: Inhibition of Plasmodium falciparum 3D7 in whole red blood cells, using parasite LDH activity as an index of growth. Test compounds present at 2uM
# [2] = system: Plasmodium falciparum; test: GSK_TCMDC: Inhibition of Plasmodium falciparum Dd2 in whole red blood cells, using parasite LDH activity as an index of growth. Test compounds present at 2uM
# [3] = system: HepG2; test: GSK_TCMDC: Percent inhibition of human HepG2 cell line. Test compounds present at 10uM.
Compound,Inhibition [1],Inhibition [2],Inhibition [3]
COc1cc2nccc(Nc3ccc(Oc4ccccc4)cc3)c2cc1OC.Cl,100%,99%,13%
CN(C)Cc1c(O)ccc2[nH]c(-c3ccc(F)cc3F)nc12,99%,17%,4%
COc1cc2nc(N3CCC(NC(=O)c4cccc(N(C)C)c4)CC3)nc(N)c2cc1OC.O=C(O)/C=C\C(=O)O,98%,0%,6%
Cc1cc(C(=O)CN2C(=O)NC3(CCCc4ccccc43)C2=O)c(C)n1Cc1ccc(F)cc1 (stereo not drawn),92%,53%,4%
Cc1nc2c(c([O-])c1Cl)-c1ccc(Oc3cccc(C(F)(F)F)c3)cc1C2=O.[Na+],94%,95%,25%
Br.N=C1N=C(N)NC2(CCCCC2)N1OCCCOc1cc(Cl)c(Cl)cc1Cl,94%,98%,62%
Cc1cc(NCCC(=O)Nc2ccccc2)nc(NCCc2ccc(F)cc2)n1.O=C(O)C(F)(F)F,100%,43%,26%
CC(C)(C)c1ccc(-c2csc(NC(=O)CC(c3ccccc3)c3ccccc3)n2)cc1,86%,64%,3%
NC1=NC(c2ccccc2)(c2ccccc2)C(=O)N1CCCCc1ccccn1,94%,56%,10%
CN(C(=O)C(C)(C)Oc1ccc(Cl)cc1)C1CCN(CCCCCNC(=O)/C=C/c2ccc(Cl)c(Cl)c2)CC1,96%,26%,86%
O=C(NCc1ccccc1)C1Cc2c([nH]c3ccc(Br)cc23)C2(CCN(Cc3ccccc3)CC2)N1 (stereo not drawn),98%,70%,15%
